# Reference: publication PMC11062922 (Nature Chemical Biology, 2023)
# Like-named read-outs stand apart in the source and are kept apart here.
# Columns and labels:
# Settings in all cases: read-out: apparent Kd, n = 1
# TBK1 = test system: TBK1
# TGFBR1 = test system: TGFBR1
# TNK1 = test system: TNK1
# [1] = compound concentrations:100 nM and 1000 nM (sheet 'Lestaurtinib' of Supplementary Table 1),run:Lestaurtinib_02443_R3,Plate:MR009
# [2] = compound concentrations:100 nM and 1000 nM (sheet 'Lestaurtinib' of Supplementary Table 1),run:Lestaurtinib_02473_R3,Plate:MR010
# [3] = compound concentrations:100 nM and 1000 nM (sheet 'Lestaurtinib' of Supplementary Table 1),run:Lestaurtinib_02487_R2,Plate:MR012
# [4] = compound concentrations:100 nM and 1000 nM (sheet 'Lestaurtinib' of Supplementary Table 1),run:Lestaurtinib_02496_R2,Plate:MR013
# [5] = compound concentrations:100 nM and 1000 nM (sheet 'Lestaurtinib' of Supplementary Table 1),run:Lestaurtinib_02566_R1,Plate:MR014
# [6] = compound concentrations:100 nM and 1000 nM (sheet 'Lestaurtinib' of Supplementary Table 1),run:Lestaurtinib_02566_R2,Plate:MR014
# [7] = compound concentrations:100 nM and 1000 nM (sheet 'Lestaurtinib' of Supplementary Table 1),run:Lestaurtinib_02584_R3,Plate:MR017
# [8] = compound concentrations:100 nM and 1000 nM (sheet 'Lestaurtinib' of Supplementary Table 1),run:Lestaurtinib_02606_R1,Plate:MR019
# [9] = compound concentrations:100 nM and 1000 nM (sheet 'Lestaurtinib' of Supplementary Table 1),run:Lestaurtinib_02741_R3,Plate:MR023
# [10] = compound concentrations:100 nM and 1000 nM (sheet 'Lestaurtinib' of Supplementary Table 1),run:Lestaurtinib_02752_R2,Plate:MR025
# [11] = compound concentrations:100 nM and 1000 nM (sheet 'Lestaurtinib' of Supplementary Table 1),run:Lestaurtinib_02765_R2,Plate:MR026
# [12] = compound concentrations:100 nM and 1000 nM (sheet 'Lestaurtinib' of Supplementary Table 1),run:Lestaurtinib_02766_R1,Plate:MR027
# [13] = compound concentrations:100 nM and 1000 nM (sheet 'Lestaurtinib' of Supplementary Table 1),run:Lestaurtinib_02766_R3,Plate:MR027
# [14] = compound concentrations:100 nM and 1000 nM (sheet 'Lestaurtinib' of Supplementary Table 1),run:Lestaurtinib_02802_R1,Plate:MR029
# [15] = compound concentrations:100 nM and 1000 nM (sheet 'Lestaurtinib' of Supplementary Table 1),run:Lestaurtinib_02339_R2,Plate:MR001
# [16] = compound concentrations:100 nM and 1000 nM (sheet 'Lestaurtinib' of Supplementary Table 1),run:Lestaurtinib_02339_R3,Plate:MR001
# [17] = compound concentrations:100 nM and 1000 nM (sheet 'Lestaurtinib' of Supplementary Table 1),run:Lestaurtinib_02364_R3,Plate:MR002
# [18] = compound concentrations:100 nM and 1000 nM (sheet 'Lestaurtinib' of Supplementary Table 1),run:Lestaurtinib_02367_R2,Plate:MR003
# [19] = compound concentrations:100 nM and 1000 nM (sheet 'Lestaurtinib' of Supplementary Table 1),run:Lestaurtinib_02437_R3,Plate:MR007
substance,measurement,setting,value
Lestaurtinib,potency estimated from few doses,"TBK1; compound concentrations:100 nM and 1000 nM (sheet 'Lestaurtinib' of Supplementary Table 1),run:Lestaurtinib_02443_R1,Plate:MR009",1620 nM
same,potency estimated from few doses,TBK1; [1],884 nM
same,potency estimated from few doses,"TBK1; compound concentrations:100 nM and 1000 nM (sheet 'Lestaurtinib' of Supplementary Table 1),run:Lestaurtinib_02473_R2,Plate:MR010",1370 nM
same,potency estimated from few doses,TBK1; [2],851 nM
same,potency estimated from few doses,"TBK1; compound concentrations:100 nM and 1000 nM (sheet 'Lestaurtinib' of Supplementary Table 1),run:Lestaurtinib_02482_R1,Plate:MR011",1350 nM
same,potency estimated from few doses,"TBK1; compound concentrations:100 nM and 1000 nM (sheet 'Lestaurtinib' of Supplementary Table 1),run:Lestaurtinib_02482_R2,Plate:MR011",1320 nM
same,potency estimated from few doses,"TBK1; compound concentrations:100 nM and 1000 nM (sheet 'Lestaurtinib' of Supplementary Table 1),run:Lestaurtinib_02487_R1,Plate:MR012",950 nM
same,potency estimated from few doses,TBK1; [3],1510 nM
same,potency estimated from few doses,TBK1; [4],1240 nM
same,potency estimated from few doses,"TBK1; compound concentrations:100 nM and 1000 nM (sheet 'Lestaurtinib' of Supplementary Table 1),run:Lestaurtinib_02496_R3,Plate:MR013",1350 nM
same,potency estimated from few doses,TBK1; [5],854 nM
same,potency estimated from few doses,TBK1; [6],1410 nM
same,potency estimated from few doses,"TBK1; compound concentrations:100 nM and 1000 nM (sheet 'Lestaurtinib' of Supplementary Table 1),run:Lestaurtinib_02577_R1,Plate:MR016",807 nM
same,potency estimated from few doses,TBK1; [7],1410 nM
same,potency estimated from few doses,"TBK1; compound concentrations:100 nM and 1000 nM (sheet 'Lestaurtinib' of Supplementary Table 1),run:Lestaurtinib_02601_R1,Plate:MR018",1210 nM
same,potency estimated from few doses,"TBK1; compound concentrations:100 nM and 1000 nM (sheet 'Lestaurtinib' of Supplementary Table 1),run:Lestaurtinib_02601_R2,Plate:MR018",1760 nM
same,potency estimated from few doses,"TBK1; compound concentrations:100 nM and 1000 nM (sheet 'Lestaurtinib' of Supplementary Table 1),run:Lestaurtinib_02601_R3,Plate:MR018",1700 nM
same,potency estimated from few doses,TBK1; [8],1530 nM
same,potency estimated from few doses,"TBK1; compound concentrations:100 nM and 1000 nM (sheet 'Lestaurtinib' of Supplementary Table 1),run:Lestaurtinib_02624_R1,Plate:MR020",1910 nM
same,potency estimated from few doses,"TBK1; compound concentrations:100 nM and 1000 nM (sheet 'Lestaurtinib' of Supplementary Table 1),run:Lestaurtinib_02624_R2,Plate:MR020",1400 nM
same,potency estimated from few doses,"TBK1; compound concentrations:100 nM and 1000 nM (sheet 'Lestaurtinib' of Supplementary Table 1),run:Lestaurtinib_02624_R3,Plate:MR020",1460 nM
same,potency estimated from few doses,TBK1; [9],1510 nM
same,potency estimated from few doses,"TBK1; compound concentrations:100 nM and 1000 nM (sheet 'Lestaurtinib' of Supplementary Table 1),run:Lestaurtinib_02748_R2,Plate:MR024",1310 nM
same,potency estimated from few doses,TBK1; [10],837 nM
same,potency estimated from few doses,"TBK1; compound concentrations:100 nM and 1000 nM (sheet 'Lestaurtinib' of Supplementary Table 1),run:Lestaurtinib_02752_R3,Plate:MR025",961 nM
same,potency estimated from few doses,TBK1; [11],1300 nM
same,potency estimated from few doses,TBK1; [12],972 nM
same,potency estimated from few doses,TBK1; [13],1300 nM
same,potency estimated from few doses,"TBK1; compound concentrations:100 nM and 1000 nM (sheet 'Lestaurtinib' of Supplementary Table 1),run:Lestaurtinib_02768_R2,Plate:MR028",1930 nM
same,potency estimated from few doses,"TBK1; compound concentrations:100 nM and 1000 nM (sheet 'Lestaurtinib' of Supplementary Table 1),run:Lestaurtinib_02768_R3,Plate:MR028",1330 nM
same,potency estimated from few doses,"TBK1; compound concentrations:100 nM and 1000 nM (sheet 'Lestaurtinib' of Supplementary Table 1),run:Lestaurtinib_02795_R1,Plate:MR022",1800 nM
same,potency estimated from few doses,"TBK1; compound concentrations:100 nM and 1000 nM (sheet 'Lestaurtinib' of Supplementary Table 1),run:Lestaurtinib_02795_R2,Plate:MR022",1370 nM
same,potency estimated from few doses,"TBK1; compound concentrations:100 nM and 1000 nM (sheet 'Lestaurtinib' of Supplementary Table 1),run:Lestaurtinib_02795_R3,Plate:MR022",1700 nM
same,potency estimated from few doses,TBK1; [14],976 nM
same,potency estimated from few doses,"TBK1; compound concentrations:100 nM and 1000 nM (sheet 'Lestaurtinib' of Supplementary Table 1),run:Lestaurtinib_02802_R2,Plate:MR029",1300 nM
same,potency estimated from few doses,"TBK1; compound concentrations:100 nM and 1000 nM (sheet 'Lestaurtinib' of Supplementary Table 1),run:Lestaurtinib_03172_R2,Plate:MR031",1750 nM
same,potency estimated from few doses,"TBK1; compound concentrations:100 nM and 1000 nM (sheet 'Lestaurtinib' of Supplementary Table 1),run:Lestaurtinib_03260_R1,Plate:MR033",1460 nM
same,potency estimated from few doses,"TBK1; compound concentrations:100 nM and 1000 nM (sheet 'Lestaurtinib' of Supplementary Table 1),run:Lestaurtinib_03260_R2,Plate:MR033",1580 nM
same,potency estimated from few doses,"TBK1; compound concentrations:100 nM and 1000 nM (sheet 'Lestaurtinib' of Supplementary Table 1),run:Lestaurtinib_03260_R3,Plate:MR033",1240 nM
same,potency estimated from few doses,TGFBR1; [15],1530 nM
same,potency estimated from few doses,TGFBR1; [16],1420 nM
same,potency estimated from few doses,TGFBR1; [17],1630 nM
same,potency estimated from few doses,TGFBR1; [18],1900 nM
same,potency estimated from few doses,"TGFBR1; compound concentrations:100 nM and 1000 nM (sheet 'Lestaurtinib' of Supplementary Table 1),run:Lestaurtinib_02367_R3,Plate:MR003",2070 nM
same,potency estimated from few doses,"TGFBR1; compound concentrations:100 nM and 1000 nM (sheet 'Lestaurtinib' of Supplementary Table 1),run:Lestaurtinib_02381_R1,Plate:MR004",2080 nM
same,potency estimated from few doses,"TGFBR1; compound concentrations:100 nM and 1000 nM (sheet 'Lestaurtinib' of Supplementary Table 1),run:Lestaurtinib_02407_R1,Plate:MR005",2020 nM
same,potency estimated from few doses,"TGFBR1; compound concentrations:100 nM and 1000 nM (sheet 'Lestaurtinib' of Supplementary Table 1),run:Lestaurtinib_02422_R1,Plate:MR006",964 nM
same,potency estimated from few doses,"TGFBR1; compound concentrations:100 nM and 1000 nM (sheet 'Lestaurtinib' of Supplementary Table 1),run:Lestaurtinib_02437_R2,Plate:MR007",1790 nM
same,potency estimated from few doses,TGFBR1; [19],176 nM
same,potency estimated from few doses,"TGFBR1; compound concentrations:100 nM and 1000 nM (sheet 'Lestaurtinib' of Supplementary Table 1),run:Lestaurtinib_02438_R2,Plate:MR008",1420 nM
same,potency estimated from few doses,"TGFBR1; compound concentrations:100 nM and 1000 nM (sheet 'Lestaurtinib' of Supplementary Table 1),run:Lestaurtinib_02438_R3,Plate:MR008",1580 nM
same,potency estimated from few doses,TGFBR1; [1],1320 nM
same,potency estimated from few doses,TGFBR1; [2],1750 nM
same,potency estimated from few doses,"TGFBR1; compound concentrations:100 nM and 1000 nM (sheet 'Lestaurtinib' of Supplementary Table 1),run:Lestaurtinib_02482_R3,Plate:MR011",1760 nM
same,potency estimated from few doses,TGFBR1; [3],1400 nM
same,potency estimated from few doses,"TGFBR1; compound concentrations:100 nM and 1000 nM (sheet 'Lestaurtinib' of Supplementary Table 1),run:Lestaurtinib_02496_R1,Plate:MR013",1530 nM
same,potency estimated from few doses,TGFBR1; [4],1830 nM
same,potency estimated from few doses,TGFBR1; [5],827 nM
same,potency estimated from few doses,TGFBR1; [6],1310 nM
same,potency estimated from few doses,"TGFBR1; compound concentrations:100 nM and 1000 nM (sheet 'Lestaurtinib' of Supplementary Table 1),run:Lestaurtinib_02566_R3,Plate:MR014",1340 nM
same,potency estimated from few doses,"TGFBR1; compound concentrations:100 nM and 1000 nM (sheet 'Lestaurtinib' of Supplementary Table 1),run:Lestaurtinib_02577_R3,Plate:MR016",1820 nM
same,potency estimated from few doses,TGFBR1; [7],1580 nM
same,potency estimated from few doses,TGFBR1; [8],2210 nM
same,potency estimated from few doses,"TGFBR1; compound concentrations:100 nM and 1000 nM (sheet 'Lestaurtinib' of Supplementary Table 1),run:Lestaurtinib_02606_R2,Plate:MR019",2080 nM
same,potency estimated from few doses,TGFBR1; [9],1350 nM
same,potency estimated from few doses,"TGFBR1; compound concentrations:100 nM and 1000 nM (sheet 'Lestaurtinib' of Supplementary Table 1),run:Lestaurtinib_02748_R1,Plate:MR024",1420 nM
same,potency estimated from few doses,"TGFBR1; compound concentrations:100 nM and 1000 nM (sheet 'Lestaurtinib' of Supplementary Table 1),run:Lestaurtinib_02748_R3,Plate:MR024",1750 nM
same,potency estimated from few doses,TGFBR1; [10],1600 nM
same,potency estimated from few doses,TGFBR1; [11],2020 nM
same,potency estimated from few doses,TGFBR1; [12],1360 nM
same,potency estimated from few doses,TGFBR1; [13],1570 nM
same,potency estimated from few doses,TGFBR1; [14],1540 nM
same,potency estimated from few doses,"TGFBR1; compound concentrations:100 nM and 1000 nM (sheet 'Lestaurtinib' of Supplementary Table 1),run:Lestaurtinib_02896_R3,Plate:MR030",950 nM
same,potency estimated from few doses,"TGFBR1; compound concentrations:100 nM and 1000 nM (sheet 'Lestaurtinib' of Supplementary Table 1),run:Lestaurtinib_03172_R1,Plate:MR031",1540 nM
same,potency estimated from few doses,"TGFBR1; compound concentrations:100 nM and 1000 nM (sheet 'Lestaurtinib' of Supplementary Table 1),run:Lestaurtinib_03172_R3,Plate:MR031",1580 nM
same,potency estimated from few doses,"TGFBR1; compound concentrations:100 nM and 1000 nM (sheet 'Lestaurtinib' of Supplementary Table 1),run:Lestaurtinib_03252_R1,Plate:MR032",1330 nM
same,potency estimated from few doses,"TGFBR1; compound concentrations:100 nM and 1000 nM (sheet 'Lestaurtinib' of Supplementary Table 1),run:Lestaurtinib_03252_R2,Plate:MR032",1590 nM
same,potency estimated from few doses,"TNK1; compound concentrations:100 nM and 1000 nM (sheet 'Lestaurtinib' of Supplementary Table 1),run:Lestaurtinib_02339_R1,Plate:MR001",220 nM
same,potency estimated from few doses,TNK1; [15],93.5 nM
same,potency estimated from few doses,TNK1; [16],256 nM
same,potency estimated from few doses,"TNK1; compound concentrations:100 nM and 1000 nM (sheet 'Lestaurtinib' of Supplementary Table 1),run:Lestaurtinib_02364_R2,Plate:MR002",213 nM
same,potency estimated from few doses,TNK1; [17],190 nM
same,potency estimated from few doses,"TNK1; compound concentrations:100 nM and 1000 nM (sheet 'Lestaurtinib' of Supplementary Table 1),run:Lestaurtinib_02367_R1,Plate:MR003",191 nM
same,potency estimated from few doses,TNK1; [18],208 nM
same,potency estimated from few doses,"TNK1; compound concentrations:100 nM and 1000 nM (sheet 'Lestaurtinib' of Supplementary Table 1),run:Lestaurtinib_02407_R3,Plate:MR005",213 nM
same,potency estimated from few doses,"TNK1; compound concentrations:100 nM and 1000 nM (sheet 'Lestaurtinib' of Supplementary Table 1),run:Lestaurtinib_02422_R3,Plate:MR006",75 nM
same,potency estimated from few doses,TNK1; [19],15.8 nM
